Here are results for 16 compounds from PubChem BioAssay (NCI).

Compounds without any hit were thinned out: in the full panel of roughly 83,000, 20% have a hit.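 Note: values are percent growth. 100 is the growth of untreated cells, values between 100 and 0 indicate rising inhibition; between -100 and 0 indicates cell death.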 A number with no mark means an inactive call. Activity calls are given as the source filed them. How the source made its calls: active means growth percent below 10; inactive means the rest.

Test systems include T-47D breast; BT-549 breast; MDA-MB-435 melanoma; SW-620 colon; MCF7 breast; HCT-116 colon; HCC-2998 colon; KM12 colon.
What all share (assay): NCI-60 one-dose screen, 48 h (100 = growth as untreated, 0 = no growth, -100 = all killed)
Settings in all cases: 10 µM unless noted

For `O=CN1N=C(c2ccc(Cl)cc2)CC1c1cccc(Nc2ccnc3cc(Cl)ccc23)c1` (stereo not drawn), the growth is 11.8% in the test with T-47D breast; 7.26% (active) with BT-549 breast; 4.68% (active) in the test with MDA-MB-435 melanoma; 27% in the test on SW-620 colon; 11.3% in the test on MCF7 breast; 7.72% (active) in the test on HCT-116 colon. For the same compound, the growth is 40.9% in the test on HCC-2998 colon and 19.8% in the test with KM12 colon.
Regarding `COc1ccc(-c2ccc(O)c(C(=O)/C=C/c3cc(OC)c(OC)c(OC)c3)c2)cc1`, the growth in the test with T-47D breast was 67%; in the test on BT-549 breast, 90.4%; in the test with MDA-MB-435 melanoma, 64.6%; in the test with SW-620 colon it was 88.6%; in the test on MCF7 breast it was 64.2%; in the test on HCT-116 colon, 68.8%. The values for the growth with HCC-2998 colon and in the test on KM12 colon were 100% and 79.9%, respectively.
Consider `CCN(CC)CCCCCCCNc1c2ccc(Cl)cc2nc2ccc(OC)cc12`, for which the growth in the test on T-47D breast was -42.3% (active); with BT-549 breast it was -20.9% (active); in the test with MDA-MB-435 melanoma, -78.9% (active); with SW-620 colon it was -52.9% (active); in the test on MCF7 breast it was -32.4% (active); in the test with HCT-116 colon, -49.6% (active). Moreover, the growth in the test with HCC-2998 colon is -78.9% (active); with KM12 colon, -37.2% (active).
Take `CC[N+](CCCCCCCCCC[N+](CC)(c1ccccn1)c1ccccn1)(c1ccccn1)c1ccccn1`: the growth was 13.8% with T-47D breast; 19.1% with BT-549 breast; -15.1% (active) with MDA-MB-435 melanoma; 10.1% with SW-620 colon; 7.81% (active) in the test on MCF7 breast; 9.06% (active) in the test with HCT-116 colon. The growth with HCC-2998 colon was 13.3%; in the test on KM12 colon, 5.01% (active).
On to `CCSc1nc(-c2ccc(F)cc2)c(C#N)c(=O)[nH]1`, for which the growth was 120% in the test with T-47D breast; 105% in the test on BT-549 breast; 101% with MDA-MB-435 melanoma; 107% with SW-620 colon; 102% with MCF7 breast; 109% in the test with HCT-116 colon. The growth with HCC-2998 colon is 99.8%; in the test on KM12 colon, 100%.
Take `Clc1ccc2nc(CI)c(CI)nc2c1`: the growth was 85.3% in the test on T-47D breast; 73.1% with BT-549 breast; 23.8% in the test with MDA-MB-435 melanoma; 25.1% with SW-620 colon; 22.4% in the test with MCF7 breast; 11% in the test on HCT-116 colon. Further, the growth in the test on HCC-2998 colon was 100%; with KM12 colon it was 101%.
With `Nc1ccc(Oc2c(F)c(F)c(Oc3ccc(N)cc3)c(F)c2F)cc1`, the growth with T-47D breast is 91.8%; in the test on BT-549 breast, 108%; in the test with MDA-MB-435 melanoma it was 104%; with SW-620 colon, 102%; in the test with MCF7 breast, 129%; in the test with HCT-116 colon, 81.5%. Further, the growth was 73.1% in the test on HCC-2998 colon and 110% in the test on KM12 colon.
As to `N#Cc1c(-c2ccccc2)cc(-c2ccccc2)n(CCC(=O)O)c1=O`, the growth with T-47D breast was 44.1%; in the test on BT-549 breast, 27.2%; in the test on MDA-MB-435 melanoma, -9.89% (active); in the test on SW-620 colon it was 37.3%; in the test on MCF7 breast, 35%; in the test with HCT-116 colon, 40%. Besides, the growth in the test with HCC-2998 colon is 74.3%; in the test with KM12 colon, 34.5%.
As for `COC(=O)Nc1ccc2ccc3c(NC(=O)OC)ccc4ccc1c2c43` (tested in a mixture with another compound), the growth in the test with T-47D breast is 49.6%; in the test on BT-549 breast it was 63.2%; in the test on MDA-MB-435 melanoma, -22.3% (active); with SW-620 colon it was 39.4%; in the test on MCF7 breast it was 31.4%; in the test on HCT-116 colon, 21.7%. Further, the growth is 57.9% in the test on HCC-2998 colon and 32.7% in the test with KM12 colon.
On to `C(#Cc1ccccc1C#Cc1ccccn1)c1ccc(OCCCCCCOc2ccc(C#Cc3ccccc3C#Cc3ccccn3)cc2)cc1`, for which the growth in the test with T-47D breast is 36.5%; with BT-549 breast, 39.6%; in the test on MDA-MB-435 melanoma, 25.6%; with SW-620 colon, 62.6%; in the test with MCF7 breast it was 21.1%; with HCT-116 colon, 38.4%. In addition, the values for the growth in the test on HCC-2998 colon and in the test with KM12 colon were 58.8% and 37.1%, respectively.
For the compound `CCCCCCCCN(CCO)CCCCCCCC`, the growth in the test with T-47D breast is 97.6%; with BT-549 breast, 106%; with MDA-MB-435 melanoma, 108%; with SW-620 colon, 101%; in the test on MCF7 breast, 93.5%; in the test with HCT-116 colon, 104%. The figures for the growth with HCC-2998 colon and with KM12 colon were 114% and 110%, respectively.
Consider `COc1ccc(-c2c3c(N)nc(-c4ccncc4)nc3nc3c2c(C)nn3-c2ccccc2)cc1`, for which the growth was 75.2% with T-47D breast; 87.1% in the test with BT-549 breast; 54% in the test on MDA-MB-435 melanoma; 34.4% with SW-620 colon; 47.7% in the test with MCF7 breast; 15.6% in the test on HCT-116 colon. The growth was 102% with HCC-2998 colon and 62.9% with KM12 colon.
As for `CCCCCc1c(C)[nH]c(/C=C2\N=C(c3ccc[nH]3)C=C2OCc2ccccc2)c1C`, the growth in the test with T-47D breast was -77.7% [100 µM] (active); with BT-549 breast, -94.6% [100 µM] (active); with MDA-MB-435 melanoma it was -93.9% [100 µM] (active); in the test with SW-620 colon, -34.7% [100 µM] (active); with MCF7 breast, -73% [100 µM] (active); in the test on HCT-116 colon, -94.7% [100 µM] (active). Besides, the growth in the test on HCC-2998 colon is -87.8% [100 µM] (active); in the test on KM12 colon, -80.9% [100 µM] (active).
With `Nc1nc(NC2CC2)c2ncn(C3C=CC(CO)C3)c2n1` (stereo not drawn), the growth is 110% in the test with T-47D breast; 115% with BT-549 breast; 105% with MDA-MB-435 melanoma; 106% with SW-620 colon; 107% in the test with MCF7 breast; 109% in the test on HCT-116 colon. The growth in the test with HCC-2998 colon was 103%; with KM12 colon, 99.7%.
In the case of `CCCCc1ccc(C(N)=O)nc1`, the growth is 101% with T-47D breast; 97.8% in the test on BT-549 breast; 106% with MDA-MB-435 melanoma; -90% (active) in the test with SW-620 colon; 86.9% in the test with MCF7 breast; 99.4% in the test on HCT-116 colon. The growth was 110% with HCC-2998 colon and 100% in the test on KM12 colon.
Consider `C=CCNC(=O)/C(=C/c1cccc([N+](=O)[O-])c1)NC(=O)c1ccccc1`, for which the growth is 98.2% with T-47D breast; 88.1% with BT-549 breast; 101% with MDA-MB-435 melanoma; 103% in the test with SW-620 colon; 101% in the test on MCF7 breast; 98.2% with HCT-116 colon. The values for the growth with HCC-2998 colon and in the test with KM12 colon were 78.2% and 109%, respectively.
